VDR inh: vitamin D3 receptor (human) inhibition. hit rate 0.93% among 400,000. VDR-SRC2-3 peptide fluorescence polarization, 2 h. P11473. Potency, µM, inactives show max response, negative = inhibition, actives largely listed as inhibitors
Target sequence (P11473 whole entry, looked up): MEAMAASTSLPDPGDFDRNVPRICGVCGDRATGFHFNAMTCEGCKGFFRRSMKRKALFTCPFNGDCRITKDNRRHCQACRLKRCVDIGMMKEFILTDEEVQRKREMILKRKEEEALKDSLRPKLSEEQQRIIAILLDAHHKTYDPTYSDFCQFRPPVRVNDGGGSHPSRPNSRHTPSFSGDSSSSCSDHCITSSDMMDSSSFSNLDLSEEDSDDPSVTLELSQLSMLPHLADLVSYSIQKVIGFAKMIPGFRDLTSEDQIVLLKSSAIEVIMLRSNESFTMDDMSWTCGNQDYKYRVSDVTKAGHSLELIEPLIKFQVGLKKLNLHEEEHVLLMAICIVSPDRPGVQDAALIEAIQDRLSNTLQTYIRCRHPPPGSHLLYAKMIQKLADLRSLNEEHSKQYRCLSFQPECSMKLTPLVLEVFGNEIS
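Fluorescence polarization assay of small-molecule disruption of VDR binding to coregulator peptide SRC2-3. Compounds and controls pin-transferred, then read after 2 h incubation at ambient room temperature.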
DT40 TDP1 CPT: DT40-hTDP1 cell growth loss with CPT | chicken DT40 Tdp1-/-;hTDP1 cells + 20 nM CPT, ATP luminescence, 48 h | Potency, µM (top dose mostly 46.2 µM), for the others: at the top dose activity change, negative = growth inhibition, hits mostly inhibitors | hit rate 12% among 420,000 | AID 686979; further: nearly all actives have a fitted effect of over 55% in size
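Chicken DT40 Tdp1-/- cells complemented with human TDP1, 400 cells/well, exposed to compounds plus 20 nM camptothecin for at least 48 h at 37 C; viability read as ATP content by CellTiter-Glo luminescence.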
GCN5L2 inh: GCN5L2 (KAT2A) acetyltransferase inhibition | hit rate 0.21% among 390,000 | GCN5L2 HAT assay, ThioGlo1 CoA-SH fluorescence | Potency, µM (titrated, usually from 58.9 µM), inactives show at the highest dose activity change, negative = inhibition, actives largely listed as inhibitors | Q92830
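Compounds, pin-transferred from DMSO stocks, meet 20nM GCN5L2 for 15 min before the reaction begins with H3(1-25) peptide (75uM) and acetyl-CoA (70uM). Thiol-reactive ThioGlo1 reports CoA release over 20 min at room temperature.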
TDP1 cell noCPT: qHTS for Inhibitors of human tyrosyl-DNA phosphodiesterase 1 (TDP1): qHTS in cells in absence of CPT; DT40 Tdp1-/- hTDP1 cells, no CPT, ATP luminescence, 48 h; Potency, µM (doses to about 46.2 µM), for the others: top-dose activity change, negative = growth inhibition, most hits filed as inhibitors; hit rate 15% among 420,000; AID 686978, 2013; further: nearly all actives have a fitted effect of over 55% in size
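Growth of hTDP1-complemented DT40 Tdp1-knockout cells is measured by ATP luminescence after at least 48 hr compound exposure at 37 °C, with DMSO substituting for the 20 nM CPT used in the parallel screen.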
TDP1 inh: inhibitors of human tyrosyl-DNA phosphodiesterase TDP1; hit rate 0.28% among 350,000; Potency, µM (series often up to 130 µM), inactives show at the highest dose activity change, negative = inhibition, hits mostly inhibitors; Q9NUW8; recombinant TDP1, AlphaScreen DNA substrate cleavage; AID 485290; further: nearly all actives have a fitted effect of over 40% in size
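Here, a 5' biotin and 3' phosphotyrosine-FITC DNA oligonucleotide reports Tdp1 activity: intact substrate bridges AlphaScreen beads, while cleavage leaves a 3' phosphate and drops signal. All incubations at room temperature.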
PLK1 PBD block: blocks phosphopeptide binding to human PLK1 polo-box domain; Potency, µM, without a hit: max response, negative = inhibition, usual class: inhibitors; Plk1 PBD binding of FITC phosphopeptide, fluorescence polarization; hit rate 2.8% among 360,000; further: series mostly up to about 57 µM; nearly all actives have a fitted effect of over 65% in size
Active calls of the source: *; ? = inconclusive; nt = no result given; [ ] = remark or other dose. Most compounds without a hit are left out; they make up all but 18% or so of the library. The call rests on the fitted dose curve; in most records, active means well fitted curve in the direction sought with a large enough effect; inconclusive means small, poorly fitted or top-dose-only effect, or another doubt; inactive means no such curve, though single readings can be large; an effect the other way counts as inactive or inconclusive. On the % scale 0 is the no-effect control and ±100 the full control effect; potency means the concentration at half of the fitted maximal effect.

SMILES	VDR inh	DT40 TDP1 CPT	GCN5L2 inh	TDP1 cell noCPT	TDP1 inh	PLK1 PBD block
CC1=C(c2ccc(Cl)cc2)S(=O)(=O)N=C1N1CCC(C(=O)NCc2ccccc2F)CC1	0%	0%	-7%	-3%	2%	nt
CCOc1ccc(NC(=O)CN(C)C(=O)CCCOc2ccc(Cl)c(C)c2)cc1OCC	5%	15µM*	-25%	23µM*	0%	-1%
Cc1ccccc1CN1CCN(C(=O)c2cccc3ccccc23)CC1	-9%	?	-2%	?	nt	4%
CC(=O)Nc1ccc(S(=O)(=O)NC2=C(N3CCN(Cc4ccccc4)CC3)C(=O)c3ccccc3C2=O)cc1	5%	10µM*	-9%	?	10%	-6%
CN(C)c1ccc(C(c2nnnn2C(C)(C)C)N2CCN(C(=O)c3ccco3)CC2)cc1 (stereo not given)	16µM*	13%	-3%	1%	2%	-2%
COc1ccc(C(=O)NCC(=O)OCCOc2ccc(Cl)cc2)cc1OC	-10%	0%	-1%	-13%	-1%	-4%
CCC1=Nc2cc(C(=O)NC3CCCC3)ccc2Sc2ccc(Br)cc21	-5%	0.73µM*	-15%	0.73µM*	8%	nt
Cc1c(Cl)cccc1NC(=O)Cn1c(=O)n(Cc2nc(-c3ccccc3)no2)c(=O)c2cc3c(cc21)OCO3	19%	?	1%	?	8%	nt
NC1(C(=O)O)CCc2cc(C(=O)O)ccc21 (stereo not given)	-6%	?	-6%	?	?	nt
N[C@@H](CSCCCO)C(=O)O	-26%	-15%	-6%	-6%	4%	nt
CN(Cc1ccccc1)C(=O)COC(=O)CCN1C(=O)C2CC=CCC2C1=O (stereo not given)	-6%	1%	-15%	14%	0%	-5%
CCOc1ccccc1C(=O)Oc1c(S(=O)(=O)c2ccc(C)cc2)c(C)nn1-c1ccccc1	-16%	10µM*	-14%	21µM*	-2%	nt
CC(=O)Nc1cc(-c2cccc(CO)c2)cn2c(-c3ccc(F)cc3)cnc12	nt	23µM*	nt	?	nt	-6%
Cc1ccccc1N(C)C(=O)c1noc2c1COc1ccccc1-2	11%	23µM*	-2%	15µM*	-3%	nt
CS(=O)(=O)N(CC(=O)N1CCCCCC1)c1cccc(F)c1	-3%	7%	2%	7%	nt	11%
CC[C@]12c3[nH]c4ccc(Cl)cc4c3CCN1C(=O)[C@@H](CC(=O)NC/C=C(\C)CCC=C(C)C)C[C@@H]2C(=O)N1CCN(C(=O)C2CC2)CC1	-14%	?	-12%	21µM*	0%[56.1 µM]	-3%
O=C(Nc1ccn(Cc2c(F)c(F)cc(F)c2F)n1)c1ccc(COc2ccccc2Cl)cc1	-7%	?	-9%	?	1%	-13%
COc1cc(C(=O)Nc2ccc(C)cc2)c2ccccc2n1	-7%	0.82µM*	24%	0.73µM*	nt	-5%
CN(Cc1ccccc1)S(=O)(=O)c1ccc2c(c1)CCC(=O)N2	-13%	11%	-19%	-22%	-19%	-6%
N#Cc1ccc(C(=O)N2CCCCC2c2cc(C(=O)Nc3cccc(C#N)c3)no2)cc1 (stereo not given)	nt	?	nt	?	nt	-5%
CCOC(=O)N1CCC(NC(=O)C2CCCN(Cc3nc(-c4cccc(Cl)c4)oc3C)C2)CC1 (stereo not given)	-4%	0.82µM*	-13%	0.73µM*	3%	3%
COc1ccc2c(c1)[nH]c1c(N3CCSCC3)ncnc12	-21%	7.3µM*	-15%	8.2µM*	7%	0%
COc1ccccc1C(=O)N(Cc1cc2cccc(C)c2nc1N1CCC(O)CC1)C1CC1	nt	-7%[9.04 µM]	nt	16µM*	nt	nt
NS(=O)(=O)c1ccc(CCNC(=O)CCCOc2ccccc2)cc1	8%	-14%	-1%	?	3%	-14%
CCc1ccc(NC(=O)C2=CC(c3cccs3)=NS(=O)(=O)N2C)cc1	18%	?	-4%	16µM*	6%	-6%
SMILES	VDR inh	DT40 TDP1 CPT	GCN5L2 inh	TDP1 cell noCPT	TDP1 inh	PLK1 PBD block
CCc1ccc(NC(=O)C2CCCN2S(=O)(=O)c2cccc3nsnc23)cc1 (stereo not given)	-3%	?	-4%	?	7%	nt
Cc1cccc(-n2ncc(C(=O)NCc3ccccn3)c2C2CCN(C(=O)OC(C)(C)C)CC2)c1	27%	?	4%	?	5%	nt
Cc1c(Cl)cccc1NC(=O)C1CCCN(c2nnc(-n3c(C)ccc3C)s2)C1 (stereo not given)	?	?	0%	16µM*	0%	nt
COc1cc(/C=C2\SC(N)=NC2=O)ccc1O	5%	12µM*	?	4.6µM*	5%	9%
CCn1cnc2c(=O)oc3ccc(S(=O)(=O)Nc4ccc(OC)cc4)cc3c21	-9%	?	-1%	?	0%	nt
Cc1ccc(C)c(-n2nnnc2Sc2nnnn2-c2ccccc2)c1	2%	?	-5%	13µM*	4%	-13%
CCOC(=O)C1=C(CS(=O)(=O)c2ccc(F)c(C)c2)NC(=O)NC1c1ccccc1OC (stereo not given)	-1%	29µM*	-3%	?	1%	nt
CCCOc1ccc(C2C(=O)N(C3CCCCC3)CC(=O)N2CCCOCC)cc1OC (stereo not given)	3%	?	0%	-24%	3%	0%
O=[N+]([O-])c1ccc(C=Nc2ccccc2)cc1	nt	?	nt	?	nt	-5%
CCc1ccc2c(c1)c(N=NC1=NC(=O)CS1)c(O)n2C	3%	-28%	3%	16µM*	4%	-13%
Cn1c(=O)c2c(nc(NCCO)n2CCc2ccccc2)n(C)c1=O	-4%	16µM*	-4%	12µM*	2%	-7%
Cn1cc(SCC(N)=O)c2ccccc21	-18%	-17%	2%	-3%	0%	-5%
O=C(NCCc1ccccc1)C1CCCN(S(=O)(=O)c2cccc3nsnc23)C1 (stereo not given)	-10%	?	7%	13µM*	-5%	-3%

Bioassay records as filed in PubChem BioAssay.
